# Source: the supplement of paper PMC6992640
# ± gives the standard deviation of the averaged measurements.
# How the values were obtained:
# Assay in all cases: cell viability (% of vehicle); higher = less cytotoxic
# [1] = test system: HCI01 (cells of a triple-negative basal-like breast cancer xenograft); conditions: 1 µM; 72 h
# [2] = test system: UCD52 (cells of a triple-negative basal-like breast cancer xenograft); conditions: 1 µM; 72 h
# [3] = test system: WHIM2 (cells of a triple-negative basal-like breast cancer xenograft); conditions: 1 µM; 72 h
# [4] = test system: WHIM30 (cells of a triple-negative basal-like breast cancer xenograft); conditions: 1 µM; 72 h
# [5] = test system: HCI01; conditions: 10 µM; 72 h
# [6] = test system: HCI03 (cells of an ER-positive luminal breast cancer xenograft); conditions: 10 µM; 72 h
# [7] = test system: HCI09 (cells of a triple-negative luminal androgen receptor type breast cancer xenograft); conditions: 10 µM; 72 h
# [8] = test system: HCI11 (cells of an ER-positive luminal breast cancer xenograft); conditions: 10 µM; 72 h
# [9] = test system: HCI13 (cells of an ER-positive luminal breast cancer xenograft); conditions: 10 µM; 72 h
# [10] = test system: HCI16 (cells of a triple-negative basal-like breast cancer xenograft); conditions: 10 µM; 72 h
# [11] = test system: UCD52; conditions: 10 µM; 72 h
# [12] = test system: WHIM2; conditions: 10 µM; 72 h
# [13] = test system: WHIM30; conditions: 10 µM; 72 h
Compound,cell viability [1],cell viability [2],cell viability [3],cell viability [4],cell viability [5],cell viability [6],cell viability [7],cell viability [8],cell viability [9],cell viability [10],cell viability [11],cell viability [12],cell viability [13]
COc1cc(Nc2ncc(F)c(Nc3ccc4c(n3)N(COP(=O)(O)O)C(=O)C(C)(C)O4)n2)cc(OC)c1OC [Fostamatinib (R788)],116,92.3,79,112,88.3 ± 8.6,102,87.2 ± 7,61,74.5 ± 1,65,55.7 ± 3.7,58.1 ± 4.2,86.6 ± 6.6
Cl.Fc1ccc(C2CCNCC2COc2ccc3c(c2)OCO3)cc1 (stereo not given) [Paroxetine HCl],91.6,79.7,100,87.4,63.7 ± 19,128,90.3 ± 17,74.8,120 ± 6.4,77.4,38.6 ± 4.8,43 ± 7.7,80.71 ± 0.29
COC(=O)c1ccc2c(c1)NC(=O)C2=C(Nc1ccc(N(C)C(=O)CN2CCN(C)CC2)cc1)c1ccccc1 [Nintedanib (BIBF 1120)],83.1,46,46.6,51.2,70.5 ± 19,63.6,51.4 ± 46,59,71.2 ± 12,85.5,34.9 ± 2.4,65.2 ± 15,47 ± 11
CN(C)c1ccc(O)c2c1CC1CC3C(N(C)C)C(=O)C(C(N)=O)=C(O)C3(O)C(=O)C1=C2O.Cl (stereo not given) [Minocycline HCl],103,100,91.2,102,68.2 ± 8.5,59.2,55.8 ± 58,52.6,78.7 ± 12,96.5,70.7 ± 4.3,82.8 ± 14,81.8 ± 11
O=C(O)c1cc(O)c(O)c(O)c1 [Gallic acid],96.4,97.1,82.1,102,77.5 ± 0.96,107,90.8 ± 9.4,54.3,105 ± 7.6,126,91.2 ± 8.8,58 ± 13,84.5 ± 8.9
CCOc1cc2ncc(C#N)c(Nc3ccc(F)c(Cl)c3)c2cc1NC(=O)C=CCN(C)C [Pelitinib (EKB-569)],98.5,27,31.4,46.1,30.5 ± 8.4,60.7,21.7 ± 4.1,37.7,34.2 ± 0.47,37.9,32.5 ± 1.5,31.1 ± 17,57.6 ± 12
CC(C)CC(NC(=O)CNC(=O)c1cc(Cl)ccc1Cl)B(O)O (stereo not given),51.7,24.9,130,23.1,53.4 ± 8.3,116,14.9 ± 0.73,174,33.1 ± 5.4,84.6,58.8 ± 3.8,34.22 ± 0.066,80.3 ± 24
CC(C)CC(NC(=O)C(NC(=O)c1cccc(-c2ccccc2)n1)C(C)O)B(O)O (stereo not given),55.2,25,132,22.5,76.8 ± 10,93.4,15.8 ± 2,171,40.5 ± 10,82.8,66 ± 0.77,42.8 ± 3.3,93.3 ± 3.5
CN(C)CC=CC(=O)Nc1cc2c(Nc3ccc(F)c(Cl)c3)ncnc2cc1OC1CCOC1 (stereo not given) [Afatinib (BIBW2992)],71.3,27.2,50.9,49.6,25.61 ± 0.24,47.7,15.1 ± 1.8,73.5,43.4 ± 1.5,55.4,18.7 ± 0.37,34.6 ± 2.6,44.3 ± 6.3
Cc1c(Cl)cccc1Nc1ccccc1C(=O)O [Tolfenamic Acid],95.9,102,106,92.6,100 ± 30,118,80.6 ± 9.7,91.9,71.1 ± 33,103,70.7 ± 3.2,41.7 ± 14,77.7 ± 3.3
CCCCc1oc2ccc(NS(C)(=O)=O)cc2c1C(=O)c1ccc(OCCCN(CCCC)CCCC)cc1.Cl [Dronedarone HCl],110,86.5,106,76.2,29.3 ± 12,48,24.4 ± 12,66.1,34.9 ± 1.1,46.6,30.9 ± 5.9,40.9 ± 14,33.3 ± 5.1
C=C(c1ccc(C(=O)O)cc1)c1cc2c(cc1C)C(C)(C)CCC2(C)C [Bexarotene],106,107,91.9,142,60.2 ± 32,85.9,98.5 ± 3.8,100,54.3 ± 2.4,84.7,98 ± 14,44.8 ± 14,93.8 ± 4.4
CCc1oc2ccccc2c1C(=O)c1cc(Br)c(O)c(Br)c1 [Benzbromarone],88.4,92.9,102,88.3,65.9 ± 49,103,33.8 ± 25,98,128 ± 29,97,76 ± 7.4,40.1 ± 12,95.1 ± 20
CCOC(=O)C1=C(COCCN)NC(C)=C(C(=O)OC)C1c1ccccc1Cl.O=S(=O)(O)c1ccccc1 (stereo not given) [Amlodipine Besylate],93.3,97.5,107,88.5,94.062 ± 0.027,115,63.8 ± 45,110,97.8 ± 2.3,102,50 ± 3.2,37 ± 1.7,81.2 ± 8.3
Cc1cccc(CN2CCN(C(c3ccccc3)c3ccc(Cl)cc3)CC2)c1.Cl.Cl (stereo not given) [Meclizine 2HCl],136,93.4,98,99.5,85.9 ± 7.1,57.9,74 ± 12,67.4,52.7 ± 10,91.8,44 ± 6.2,71.6 ± 13,45.4 ± 6.8
